CHX counter: counter-screen for Shiga toxin inhibitors: cycloheximide protein synthesis inhibition; actives 12% (n = 300,000); cell reporter, cycloheximide protein synthesis inhibition counterscreen; max response, %; in the data active = max response mostly above about 13%, no sharp cut-off; inactive = mostly below about 14%; also: read at 38.3 µM for the half of the compounds with a filed dose; 0% is about no effect
Shiga inhibitor: inhibitors of Shiga toxin in Vero cells; Vero cells, Shiga toxin protein synthesis inhibition reporter; actives 9.2% (n = 290,000); inhibition, % at 38.7 µM; AID 2315; in the data active = inhibition mostly above about 28%, no sharp cut-off; inactive = mostly below about 43%; also: 0% is about no effect
Pf growth 96h: P. falciparum growth inhibition at 96 hour, primary screen for plastid delayed-death inhibitors; actives 6.9% (n = 320,000); P. falciparum luciferase reporter growth, 96 h; Potency, µM (highest dose often 28.7 µM), for inactives: top-dose activity change, negative = inhibition, hits mostly inhibitors; AID 504834; also: potency is read from the fitted curve at half-maximal effect; % is scaled to controls: 0 for no effect and ±100 for the full control effect
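Readout is luminescence from an integrated firefly luciferase in P. falciparum. Red cells, 2% hematocrit and 0.05% parasitemia final, were cultured with compound through two parasite generations (96 hours) at 37 C, 5% CO2.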
LmPK inh: LmPK (Leishmania mexicana) enzyme inhibition. AID 1721. actives 0.37% (n = 290,000). Q27686. purified LmPK, Kinase-Glo ATP luminescence, 1 h. Potency, µM (titrated, usually from 57.5 µM), for inactives: at the highest dose activity change, negative = inhibition, most hits filed as inhibitors; also: potency is read from the fitted curve at half-maximal effect; % is scaled to controls: 0 for no effect and ±100 for the full control effect
Target sequence (Q27686 whole entry, looked up): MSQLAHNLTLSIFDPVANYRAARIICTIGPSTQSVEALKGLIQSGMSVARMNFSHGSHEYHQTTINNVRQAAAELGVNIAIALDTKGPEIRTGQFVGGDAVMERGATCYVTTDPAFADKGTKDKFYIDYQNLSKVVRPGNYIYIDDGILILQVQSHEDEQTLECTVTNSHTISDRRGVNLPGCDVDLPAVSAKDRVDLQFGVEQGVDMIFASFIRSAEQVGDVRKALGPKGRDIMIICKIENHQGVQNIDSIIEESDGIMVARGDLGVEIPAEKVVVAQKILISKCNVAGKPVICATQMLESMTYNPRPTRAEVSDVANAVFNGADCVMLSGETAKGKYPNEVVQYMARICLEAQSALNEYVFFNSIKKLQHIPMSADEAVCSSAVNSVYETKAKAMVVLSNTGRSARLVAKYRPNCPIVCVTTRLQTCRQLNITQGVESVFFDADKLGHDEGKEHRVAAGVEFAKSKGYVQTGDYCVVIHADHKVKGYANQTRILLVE
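Screened at intermediate enzyme activity to detect both inhibitors and activators: LmPK at 0.1 nM, with a 0.5 nM enzyme column as activation reference. PEP 0.5 mM, ADP 0.1 mM; ATP detected by luminescence after 1 h.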
Pf growth 48h: inhibits P. falciparum growth in the first generation, 48 h; P. falciparum luciferase growth in erythrocytes, 48 h; AID 504832; Potency, µM (series often up to 28.7 µM), for the others: at the highest dose activity change, negative = inhibition, usual class: inhibitors; actives 5.9% (n = 310,000); also: potency is read from the fitted curve at half-maximal effect; % is scaled to controls: 0 for no effect and ±100 for the full control effect
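Firefly luciferase activity from engineered P. falciparum reports growth; inhibitors lower the luminescent signal. Cultures contained 2% hematocrit erythrocytes at 0.1% final parasitemia.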
* hit, by the source's call; ? = inconclusive; / = no result shown; [ ] = remark or other dose. The list is not random: actives were taken first. Their share in the collection is about 22%. Unless noted, calls follow the shape of the dose curve; as a rule, active = well fitted inhibition curve with a large enough effect; inconclusive = small, poorly fitted or top-dose-only effect, or another doubt; inactive = no such curve, though single readings can be large or run the other way.

SMILES	CHX counter	Shiga inhibitor	Pf growth 96h	LmPK inh	Pf growth 48h
CC(C)Oc1ccc(/C=N/NC(N)=S)cc1	61*	67*	-16%	1%	85%
O=C(NCCc1csc(-c2ccccc2)n1)c1c(F)cccc1F	0	35	-3%	-2%[11.5 µM]	0%
O=C(Nc1ccc(F)cc1)c1ccc2snnc2c1	29*	52*	23%	3%	81%
c1ccc(N2CCN(C3CC4CCC3C4)CC2)cc1 (centres undefined)	2	14	40%	0%	-2%
CS(=O)(=O)N(CC(=O)N1CCC(C(N)=O)CC1)c1cc(C(F)(F)F)ccc1Cl	-2	-1	14%	5%	23%
Nc1cc(N)c(OCC(F)(F)F)cc1OCC(F)(F)F	2	7	0%	-6%	-22%
Cc1csc(NC(=O)/C=C/c2ccc(C)o2)n1	31*	73*	142%	-1%	209%
O=C(CC(C(=O)O)c1ccc(Cl)cc1Cl)c1ccc(Cl)cc1 (centres undefined)	-1	-6	31%	4%	-6%
Cc1cc(C(F)F)n2nc(C(=O)Nc3sc4c(c3C(N)=O)CCC4)nc2n1	0	-16	4.1µM*	3%	?
Cc1cc(-n2ccnc2)n2c(nc3ccccc32)c1C#N	-2	-21	-47%	3%	/
COCCN(CCOC)C(=O)c1sc2nc(-c3ccccc3)cn2c1C	8	5	32%	-11%	1%
CSc1ccc(S(=O)(=O)N2CCC(C(=O)Nc3ccc(C(N)=O)cc3)CC2)cc1	-4	-3	4.7µM*	-2%	25%
CC(=O)Oc1ccccc1N(C(C)=O)S(=O)(=O)c1ccc2ccccc2c1	11	23	2.3µM*	-7%	-13%
COc1cc2ccccc2cc1C(=O)Nc1ccc(N2CCN(C(=O)C(C)C)CC2)cc1	-3	20	15µM*	5%	12µM*
O=C(NCCO)Nc1ccc2nc(-c3ccco3)c(-c3ccco3)nc2c1	-5	6	-18%	-9%	9%
COc1ccc(Nc2nc3c([nH]2)c(=O)[nH]c(=O)n3C)cc1	1	-7	13µM*	-2%	3%
COC(CSc1nc(N)c2c3c(sc2n1)CN(C)CC3)OC	31*	42	?	-2%	?
O=C(NCCCn1ccnc1)c1ccc(S(=O)(=O)N2CCOCC2)cc1	-3	-13	12%	5%	6%
Cc1ccccc1Cn1c(CN2CCc3ccccc3C2)nc2c1c(=O)n(C)c(=O)n2C	-5	-9	?	6%	13µM*
COc1ccc(C(=O)/C=C/Nc2ccc(NC(C)=O)cc2)cc1OC	0	22	91%	1%	?
CCCCN(C)CCNC(=O)CN1C(=O)CSc2ccc(S(=O)(=O)N3CCCC3)cc21	4	-5	12%	4%	24%
CC(=O)c1sc(NCc2ccc(C)cc2)nc1C	43*	103*	172%	-2%	158%
COC(=O)c1cc(-c2c[nH]c3ccccc23)n[nH]1	10*	16	-10%	7%	9%
Oc1c(N=Nc2ccc(F)cc2)ccc2ccccc12	34*	/	11%	-8%	122%
Cc1ccc(C)c(OCCn2nnc3ccccc32)c1	33*	34*	31%	1%	-1%
SMILES	CHX counter	Shiga inhibitor	Pf growth 96h	LmPK inh	Pf growth 48h
Cc1cccc(NC(=O)Cn2cc(C(=O)C3CC3)c3ccccc32)c1C	-3	19	?	-2%	-29%
O=C(CCSc1ccc(Cl)cc1)N1CCN(c2ncccn2)CC1	17*	38	-9%	1%	8%
COc1ccccc1C(=O)N(Cc1sccc1C)C1CCS(=O)(=O)C1 (centres undefined)	-9	-3	2.1µM*	3%	2%
O=C(/C=C/c1ccco1)N(Cc1cccc(F)c1)C1CCS(=O)(=O)C1 (centres undefined)	-10	-4	?	-5%	-8%
CC1(C)Cc2nc(NC3CCCCC3)c(C#N)cc2CO1	14	-11	15%	4%	9.3µM*
CCC1S/C(=N/N=C/c2ccco2)N(Cc2ccccc2C)C1=O (centres undefined)	9	38*	?	-2%	?
O=C1OC(c2ccc(Cl)cc2)=C/C1=C/c1cccnc1	-4	2	?	7%	24%
O=C1NC(c2cc3ccccc3nc2Cl)Nc2ccccc21 (centres undefined)	-5	-6	1.9µM*	3%	2.9µM*
Cc1cccc(N/N=C/c2ccccc2O)c1	101*	98*	?	-5%	?
O=C1C2CC=CCC2C(=O)N1c1cccc(OS(=O)(=O)c2ccc3ccccc3c2)c1 (centres undefined)	9	-10	3.3µM*	8%	/
Cc1ccc(S(=O)(=O)N2CCOCC2)cc1NS(=O)(=O)c1ccc(F)c(F)c1	/	/	-24%	/	-25%
COc1ccc(CCNS(=O)(=O)c2cnc(Cl)c(Br)c2)cc1OC	-1	21	?	-2%	-12%
CC(C)(Sc1cc(C(C)(C)C)c(O)c(C(C)(C)C)c1)Sc1cc(C(C)(C)C)c(O)c(C(C)(C)C)c1	-3	-7	1µM*	3%	7.2µM*
COc1ccc(N(CC(=O)NCc2ccc(C)cc2)S(=O)(=O)c2c(C)noc2C)cc1	-2	-6	2.3µM*	1%	?
Cc1ccc(C(=O)Nc2ncnc3sc4c(c23)CCCCC4)cc1	0	4	?	3%	/
COCCCN1CC(=O)N2C(c3cccc(OC)c3OC)c3[nH]c4ccccc4c3C[C@H]2C1=O (some centres undefined)	-3	-4	12µM*	8%	9.3µM*
COc1ccc2[nH]c(=O)c(CN(C(=O)NC3CCCCC3)C3CCCCC3)cc2c1	2	-20	?	2%	-18%
N#C/C(=C\c1ccccc1C(=O)O)c1nc2ccccc2[nH]1	17*	49*	-1%	0%	?
O=C(CS(=O)(=O)c1ccccc1)c1cc2ccccc2oc1=O	32*	63*	56%	-7%	20%
Cc1ccc(NC(=O)COC(=O)c2cc(Cl)cc(Cl)c2)c(Br)c1	-5	-10	-28%	1%	20%
O=C(NCC1CC1)Nc1ccccc1	10	0	?	2%	34%

Screening results (PubChem BioAssay)
